Assay outcomes (PubChem BioAssay)
EPAC2 antagonist – antagonists of human EPAC2 | AID 720708 | EPAC2 GEF exchange of Rap1B-BODIPY-GDP, fluorescence | Potency, µM (series often up to 114 µM), for the others: at the highest dose activity, negative = inhibition, actives largely listed as inhibitors | hit rate 0.18% among 360,000; note: % is set by controls: 0 for no effect and ±100 for the full control effect; nearly all actives have a fitted effect of over 45% in size
EPAC1 ag – EPAC1 (human) agonism. hit rate 0.073% among 360,000. O95398. EPAC1 agonist qHTS, biochemical assay; response scale: 100% = response to 6.5 mM cAMP. Potency, µM (top dose mostly 154 µM), for the others: top-dose activation, usual class: activators; note: nearly all actives have a fitted effect of over 60% in size
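Normalized to 6.5 mM cAMP, activity reflects EPAC1-catalysed release of BODIPY-GDP from Rap1B, followed kinetically over 30 min at 480 nm excitation, 540 nm emission. Reaction contained 100 nM EPAC1, 250 nM Rap1B-BODIPY-GDP, 50 uM GDP.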
EPAC1 antagonist – blocks human EPAC1 exchange factor. Potency, µM (titrated, usually from 115 µM), without a hit: at the highest dose activity change, negative = inhibition, most hits filed as inhibitors. EPAC1 GEF assay, Rap1b-BODIPY-GDP exchange fluorescence. hit rate 0.14% among 360,000;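 note: plate controls were vehicle for no effect and positive control for full effect; nearly all actives have a fitted effect of over 50% in size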
12-LOX inh – ALOX12 (human) lipoxygenase inhibition; P18054; purified 12hLO, xylenol orange hydroperoxide absorbance; Potency, µM (highest dose often 108 µM), inactives show at the highest dose activity change, negative = inhibition, most hits filed as inhibitors; hit rate 1.1% among 580,000; AID 1671190; note: % is set by controls: 0 for no effect and ±100 for the full control effect
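Hydroperoxide product was detected by ferrous iron/xylenol orange as the 573 to 405 nm absorbance ratio. Arachidonic acid at 40 uM (final) was turned over for 30 min at room temperature by 150 nM human 12hLO, pH 7.0 Hepes buffer, after 15 min compound preincubation.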
EPAC2 agonist – agonists of human EPAC2 (RAPGEF4); Q8WZA2; EPAC2 activation, biochemical qHTS; response scale: 100% = 6.5 mM cAMP response; hit rate 0.079% among 360,000; Potency, µM (titrated, usually from 154 µM), for inactives: top-dose activation, hits mostly activators; note: nearly all actives have a fitted effect of over 50% in size
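Compounds were titrated in qHTS against a Rap1B-BODIPY-GDP (250 nM) complex with EPAC2 (100 nM) and GDP (50 uM). BODIPY-GDP release tracked at 480/540 nm over 30 min at room temperature, normalized to 6.5 mM cAMP.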
USP1-UAF1 inh – blocks the human USP1/UAF1 deubiquitinase complex. O94782. recombinant USP1/UAF1, Ub-Rhodamine cleavage fluorescence. Potency, µM (top dose mostly 57.1 µM), for inactives: at the top dose activity change, negative = inhibition, most hits filed as inhibitors. hit rate 0.23% among 390,000; note: % is set by controls: 0 for no effect and ±100 for the full control effect; nearly all actives have a fitted effect of over 60% in size
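USP1/UAF1 complex (1 nM) preincubated 15 min at room temperature with compound, then Ub-Rho substrate (150 nM final) added. Kinetic fluorescence at 480/540 nm over 6 reads at 60 s intervals; 50 mM HEPES pH 7.8, 0.5 mM EDTA, 0.1 mg/ml BSA, 1 mM TCEP, 0.01% Tween-20.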
Active calls of the source: *; i = inactive; ? = inconclusive; . = no result given; ! = a repeat was not active; [ ] = another dose, or the depositor's remark. Only some compounds are listed: those with a hit (about 1.3% of all), similar ones and a draw of the others. Calls come from the whole dose curve; as a rule, active = well fitted curve in the direction sought with a large enough effect; inconclusive = small, poorly fitted or top-dose-only effect, or another doubt; inactive = no such curve, though single readings can be large; an effect the other way counts as inactive or inconclusive. Potency is the fitted concentration of half-maximal effect.

SMILES | EPAC2 antagonist | EPAC1 ag | EPAC1 antagonist | 12-LOX inh | EPAC2 agonist | USP1-UAF1 inh
O=C(/C=C/c1c[nH]c2ccccc12)c1c(O)n(CCc2ccccc2)c(=O)[nH]c1=O | 3.3% | 15.6% | -28.1% | -3.5% | -14.4% | 25.1µM*
Cc1cccc(OP(=O)(Nc2cccnc2)Oc2cccc(C)c2)c1 | -1.7% | -19.6% | -9.8% | -2.2% | 12.4% | -5.3%
CC(=O)c1ccc(NC(=O)OC[C@H]2C[C@@H]3CCN2C[C@@H]3c2cc(C3CCCC3)nc(-c3ccncc3)n2)cc1 | . | . | . | -29.5% | . | .
COc1ccccc1NC(=O)Nc1ccc2n(c1=O)C[C@H]1C[C@@H]2CN(C2CCOCC2)C1 | . | . | . | 12.6µM* | . | .
Cc1ccc2c(n1)N(C)[C@H](CO)CCN(CC(C)C)C2 | . | . | . | 427.2%[176 µM] | . | .
COc1cc2c(cc1OCc1ccccc1)N([S+](=O)([O-])c1ccccc1C(F)(F)F)CC21CCN(C)CC1 | . | . | . | -28.5% | . | .
CSc1ncc(/C=C2/C(=O)NC(=O)N(c3ccc(C(C)C)cc3)C2=O)cn1 | 8.7% | 3.3% | -2.4% | ? | 10.2% | -18.5%
O=C1NCCCCCCN[C@H]2CCCC[C@@H]12 | . | . | . | 26.1% | . | .
COc1cccc([C@@H]2CCN(Cc3cc4ccccc4n(C)c3=O)C[C@H]2O)c1 | . | . | . | -8.1% | . | .
O=S(=O)(NC[C@H]1C[C@@H]2CCN1C[C@@H]2CN1CCc2ccccc2C1)c1ccc(Cl)cc1 | . | . | . | -6.7% | . | .
CC(=O)OC1CC(OC2C(O)CC(OC3C(O)CC(OC4CCC5(C)C(CCC6C5CC(O)C5(C)C(C7=CC(=O)OC7)CCC65O)C4)OC3C)OC2C)OC(C)C1OC1OC(CO)C(O)C(O)C1O (configuration not stated) | 89.1µM* | -15.7% | -2.4% | 14.5% | 112µM* | -8.8%
Nc1c(C(=O)NC2CCCC2)c2nc3ccccc3nc2n1CC1CCCO1 (configuration not stated) | -11.9% | 9.8% | -26.8% | -0.5% | 22.5% | 28.2µM*
COC(=O)c1cn(Cc2ccc(F)cc2)c2ccccc12 | ? | 3.9% | -2.2% | -18.4% | 0.8% | -18.9%
O=C1NC(=O)C(=Cc2cn(CCOc3ccc4c(c3)OCO4)c3ccccc23)C(=O)N1 | 43.2% | 4.7% | 1.4% | . | 100µM* | 153.2%
CCCCNC(=O)c1c(N)n(CCCOC)c2nc3ccccc3nc12 | ? | 7.2% | ? | ? | 9.9% | 11.2µM*
O=C1C(=O)c2ccccc2-c2ccccc21 | ? | -17.2% | 8.91µM* | -21.9% | 21.3% | 1µM*
CCN1/C(=C/C=C/C2=[N+](CC)c3ccccc3C2(C)C)C(C)(C)c2ccccc21 | 144.4% | 56.2µM* | 47.1% | ? | 17.8µM* | 25.1µM*
COC(=O)c1cn(C(=O)c2cccc3ccccc23)c2ccccc12 | 8.91µM* | 9.3% | -5.8% | -10.4% | 14.0% | -16.4%
CCN(CC)c1ccc(N=Cc2c(O)n(CCc3ccc(OC)c(OC)c3)c(=O)[nH]c2=O)cc1 | 4.0% | 16.4% | -18.9% | -13.4% | 100µM* | ?
O=[N+]([O-])c1ccc(Nc2ccccc2)cc1 | -19.4% | 4.0% | -9.0% | -25.7% | 19.9% | -10.5%
CCC(c1cccs1)N1C(=O)[C@H]2CNC[C@H]2C1=O (some centres not stated) | . | . | . | 13.6% | . | .
O=C(CN1CCCC1=O)NCc1ccc(F)cc1Cl | . | . | . | 31.1% | . | .
c1ccc(-c2nc(N3CCOCC3)s[n+]2-c2ccccc2)cc1 | 7.4% | -3.5% | 4.9% | 31.6µM* | -0.1% | -3.3%
Cc1ccc(/C=C2\C(=O)NC(=S)N(c3cccc(F)c3)C2=O)o1 | 25.7% | 6.3% | ? | ? | 0.0% | ?
CC(C)N1C(=O)CC2(CC[N+](C)(CCOC(=O)C(O)(c3ccccc3)c3ccccc3)CC2)C1=O (configuration not stated) | 13.7% | -4.7% | 1.7% | 35.5µM* | 5.4% | -23.0%
SMILES | EPAC2 antagonist | EPAC1 ag | EPAC1 antagonist | 12-LOX inh | EPAC2 agonist | USP1-UAF1 inh
C[n+]1c2cc(N)ccc2cc2ccc(N)cc21 | i | 50.1µM* | i | ? | 100µM* | 3.98µM*!
CC[C@H]1CN2CC[C@H]1C[C@@H]2COC(=O)Nc1ccc(C(C)(C)C)cc1 | . | . | . | 44.7µM* | . | .
Cc1ccnc(NS(=O)(=O)c2ccc(N=Cc3c(O)n(C)c(=O)n(C)c3=O)cc2)n1 | 2.6% | 15.7% | -8.4% | 5.01µM* | 11.9% | -12.5%
O=C(NC[C@H]1C[C@@H]2CCN1C[C@@H]2CN1CCCCC1)c1ccco1 | . | . | . | 1.8%[176 µM] | . | .
C#C[C@H]1CN2CC[C@H]1C[C@@H]2CNCc1cccc(Cl)c1 | . | . | . | 66.7%[176 µM] | . | .
CCCS(=O)(=O)N1[C@H]2CC[C@@H]1c1cnc(C)nc1C2 | . | . | . | 15.2% | . | .
C[N+]1(C)C2CCC1CC(OC(=O)c1c[nH]c3ccccc13)C2 (configuration not stated) | 4.5% | -12.0% | -11.9% | 44.7µM* | -4.7% | -12.9%
COc1ccc(N2C(=O)/C(=C/c3ccc(C)o3)C(=O)NC2=S)cc1 | 11.6% | 5.8% | ? | 12.6µM* | 8.0% | -18.9%
Cc1nc(-c2ccccc2Br)cc([C@H]2CN3CC[C@H]2C[C@@H]3CNC(=O)c2cccs2)n1 | . | . | . | 35.5µM* | . | .
C=C(C)C(Cc1c(OC)ccc(C(=O)/C=C/c2ccc(O)cc2)c1O)OO (configuration not stated) | ? | -5.7% | -18.6% | 20µM* | 11.7% | ?
N#CC(C#N)=NNc1ccc(S(N)(=O)=O)cc1 | -28.4% | -0.2% | 56.2µM* | -2.8% | -1.1% | -27.7%
CN(C(=O)Oc1cccc2cccnc12)c1ccccc1 | 0.5% | 0.0% | 16.1% | 5.2% | 8.5% | -10.9%
CCCCOc1ccc(C(C)=O)cc1Cc1c(O)[nH]c(=S)[nH]c1=O | -5.7% | -5.1% | -23.7% | 12.7% | -1.2% | -12.9%
Cc1ccc(-n2c(/C=C/c3ccco3)nc3ccccc3c2=O)cc1 | . | . | . | 15.8µM* | . | .
Oc1ccc(Cl)cc1Sc1cc(Cl)ccc1O | 35.5µM* | 2.9% | ? | ? | 2.5% | -14.5%
CN1/C(=C\C=C2C(=O)NC(=O)NC2=O)C(C)(C)c2ccccc21 | 11.8% | ? | 14.6% | -24.0% | 10.0% | ?
CN(C)Cc1cn(C[C@H]2CC3CCN2C[C@@H]3C(=O)NC2CCCCC2)nn1 (some centres not stated) | . | . | . | 5.2%[176 µM] | . | .
CC(=O)N1[C@H]2CC[C@@H]1c1cnc(-c3ccccc3)nc1C2 | . | . | . | -15.8% | . | .
O=C1NC(=S)N(c2ccc(F)cc2)C(=O)/C1=C\c1ccoc1 | -29.9% | 3.7% | ? | . | -1.0% | 28.2µM*
